# From PubChem BioAssay (NCATS)
# Values joined by “and” are separate entries in the source; they are usually repeats but may differ in a detail not shown here. Equal entries are not always repeated. Inconclusive results are not listed. Entries that show only a call come without a potency. Unmarked numbers belong to inactive results. Active and inactive are the calls of the source. Calls come from the whole dose curve; as a rule, active = well fitted curve in the direction sought with a large enough effect; inconclusive = small, poorly fitted or top-dose-only effect, or another doubt; inactive = no such curve, though single readings can be large; an effect the other way counts as inactive or inconclusive.
# Assays:
# [1] = molecular target: Cytochrome P450 3A7 (Homo sapiens) (UniProt P24462); experiment: Cytochrome P450 family 3 subfamily A member 7 (CYP3A7) small molecule antagonists: luciferase biochemical qHTS assay (AID 1963596); note: nearly all actives have a fitted effect of over 40% in size
# Cytochrome P450 3A7 (Homo sapiens), sequence (P24462 whole entry, looked up): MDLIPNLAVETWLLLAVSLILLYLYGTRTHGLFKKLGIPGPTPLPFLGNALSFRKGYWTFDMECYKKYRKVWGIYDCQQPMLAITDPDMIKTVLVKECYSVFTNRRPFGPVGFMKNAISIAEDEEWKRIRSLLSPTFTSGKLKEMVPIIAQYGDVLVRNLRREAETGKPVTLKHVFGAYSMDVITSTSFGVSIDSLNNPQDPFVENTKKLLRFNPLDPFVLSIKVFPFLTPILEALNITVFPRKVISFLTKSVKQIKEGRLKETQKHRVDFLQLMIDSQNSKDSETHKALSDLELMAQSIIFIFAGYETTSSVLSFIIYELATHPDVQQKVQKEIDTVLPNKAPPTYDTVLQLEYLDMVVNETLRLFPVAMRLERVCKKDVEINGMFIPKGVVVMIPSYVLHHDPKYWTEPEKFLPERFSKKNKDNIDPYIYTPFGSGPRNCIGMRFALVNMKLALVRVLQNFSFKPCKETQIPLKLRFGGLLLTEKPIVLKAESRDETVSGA
# Summary of the method: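 Luminescence from luciferin released by CYP3A7 from a proluciferin substrate, read 20 min after detection reagent. Compound and enzyme-substrate mix sat 10 min before NADPH regeneration solution; reaction ran 1 h at room temperature.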
# [2] = Viability qHTS for spleen associated tyrosine kinase inhibitor (SYKi) drug resistant MV4-11 cells (AID 1963824); note: nearly all actives have a fitted effect of over 35% in size; note: potency is the fitted concentration of half-maximal effect
# Summary of the method: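 CellTiter-Glo luminescence, read 10 min after reagent addition, reports viability after a 72 hr compound exposure. Cells are an MV4-11 line made resistant to SYK inhibition, seeded at 500 per well onto compound-containing plates.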
# [3] = Cellular viability qHTS for adrenocortical cancer (ACC) cell line SW-13 (AID 1963989); details: SW-13 ACC cells viability, CellTiter-Glo, 48 h; activity (max response): hits give low values; note: nearly all actives have a fitted effect of over 65% in size; note: potency is the fitted concentration of half-maximal effect;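 for activity (max response): cells grown in serum-free medium with ITS supplement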
# Summary of the method: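 SW-13 cells in ITS-supplemented serum-free DMEM were plated overnight, then exposed for 48 h at 37C to compound titrations (up to 46 uM final). Viability was read by CellTiter-Glo luminescence; four-parameter logistic fits gave IC50 and efficacy.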
# [4] = Cellular viability qHTS for adrenocortical cancer (ACC) cell line NCI-H295R (AID 1963990); note: nearly all actives have a fitted effect of over 60% in size; note: potency is the fitted concentration of half-maximal effect
# Summary of the method: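 Luminescent ATP read-out (CellTiter-Glo, 20 min RT) after 48 h drug exposure of NCI-H295R cells; a titration up to 46 uM final. Data normalized to doxorubicin (100% inhibition) and DMSO (0%); 4-parameter fit gives IC50, max response.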
Compound,Potency [1],Potency [2],activity (max response) [3],Potency [4],Potency [3]
CC1CCc2cc(F)cc3c(=O)c(C(=O)O)cn1c23 (stereo not drawn),inactive,6.68 µM (active),5.01%,inactive,
COc1ccc(C(Cl)=C(c2ccc(OC)cc2)c2ccc(OC)cc2)cc1,inactive,inactive,,inactive,
COCCc1ccc(OCC2CO2)cc1 (stereo not drawn),inactive,inactive,-2.52%,inactive,
CCCOC(=O)c1ccccc1,inactive,inactive,11.8%,inactive,
Nc1nc(-c2ccccc2)c(Br)c(=O)[nH]1,inactive,inactive,0.407%,inactive,
CCCOC(=O)c1ccc(O)cc1,inactive,0.0863 µM (active),,inactive,
O=c1[nH]c(=O)n([C@H]2C[C@H](O)[C@@H](CO)O2)cc1C(F)(F)F,inactive,2.11 µM (active) and 2.35 µM (active),,inactive,
C[N+](C)(C)CCOC(N)=O,inactive,inactive,,inactive,
Nc1ncnc2c1ncn2Cc1c(F)cccc1Cl,inactive,inactive,6.36%,inactive,
COc1cc2nc(-c3cc(F)ccc3O)nc(N[C@@H]3CNC[C@H]3C(C)(C)O)c2cc1OC,inactive,11.6 nM (active) and 5.3 nM (active),,6.31 µM (active),6.31 µM (active)
CCCCCCCCCCCCCCCCCC(=O)O,inactive,inactive,18.1%,inactive,
O=C(O)CC1CCC(c2ccc(-c3ccc(Nc4ccc(C(F)(F)F)nc4)cn3)cc2)CC1 (stereo not drawn),inactive,18.6 µM (active),-23.1%,inactive,
CCN(CC)CCNC(=O)c1ccc(NC(C)=O)cc1,inactive,inactive,-7.72%,inactive,
CC(=O)O[C@H]1C[C@@H]2CC[C@@H]3[C@H](CC[C@@]4(C)[C@H]3C[C@H]([N+]3(C)CCCCC3)[C@@H]4OC(C)=O)[C@@]2(C)C[C@@H]1N1CCCCC1,inactive,inactive,0.69%,inactive,
CC(=O)N(CC(=O)N(C)C)c1ccccc1,inactive,inactive,-5.65%,inactive,
C[N+](C)(C)CCCCCC[N+](C)(C)C,inactive,inactive,10.1%,inactive,
CN1CCN(N)CC1,inactive,inactive,-3.26%,inactive,
Oc1ccccc1C=NCc1ccccc1,inactive,inactive,6.8%,inactive,
